Assay [1] can be described thus: resazurin metabolic signal in HepG2 cells – cell-based, resazurin fluorescence, 24 h, PK04 Diversity Set, profiling panel (AID 1172). Note: test concentration not given here. The note with it: HepG2 viability, higher = more signal. In general terms: Resazurin is reduced to fluorescent resorufin, in cell work by metabolically active cells.
Assay [2] in a line: budding yeast growth changes without added modifier – OD600, strain BY4716, 24 h, basal condition, primary screen (AID 1173). The note with it: S. cerevisiae BY4716 growth, OD600, 24 h; higher = more signal, called active from +8 up or from −8 down.
A short description of assay [3]: viability profiling in MM1S myeloma cells – cell-based, resazurin fluorescence, basal, 24 h, PK04 Diversity Set, profiling panel (AID 1174).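 Note: MM1S multiple myeloma cell line; test concentration not given here.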 The note with it: higher = more signal, called active from +8 up or from −8 down.
Assay [4] concerns the target Dihydroorotate dehydrogenase (quinone), mitochondrial (Plasmodium falciparum (isolate 3D7)) (UniProt Q08210). The experiment in a line: inhibition of P. falciparum DHODH – biochemical, C-terminal His tag, absorbance 600 nm, primary screen (AID 1175).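 Note: recombinant parasite enzyme with a five histidine tag at its C terminus; test concentration not given here.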 The following applies: PfDHODH enzyme, DCIP absorbance 600 nm; higher = more signal, called active from +8 up or from −8 down.

Assay [5] in a line: inhibition of PAO1 biofilm formation – strain PAO1, LB-PBS medium, absorbance 600 nm, primary screen (AID 1176). Note: test concentration not given here. The following applies: P. aeruginosa PAO1 growth/biofilm, A600, 12 h; higher = more signal.
Assay [6] is described as follows: growth modulation of vineyard yeast isolate – strain RM11-1a, OD600, basal, 24 h, primary screen (AID 1177).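 Note: cultures grown under basal conditions with no added stressor; test concentration not given here.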 The following applies: S. cerevisiae RM11-1a growth, OD600, 24 h; higher = more signal, called active from +8 up or from −8 down.
The nature of assay [7]: growth of efflux-deficient E. coli DRC39 – strain DRC39, OD650, 24 h, E. coli filamentation inducers, primary screen (AID 1178).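 Note: growth measured as culture turbidity by optical density at 650 nm; test concentration not given here.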 The following applies: E. coli DRC39 acrAB, higher = more signal, called active from +8 up or from −8 down.
Assay [8] can be described thus: growth of efflux-deficient E. coli DRC39 – strain DRC39, OD650, 48 h, E. coli filamentation inducers, primary screen (AID 1179).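 Note: screen aims at cell division blockers that make cells filament.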 The note with it: E. coli DRC39 delta-acrAB growth, higher = more signal, called active from +8 up or from −8 down.
Assay [9] is described as follows: viability profiling in RPMI8226 myeloma cells – cell-based, resazurin fluorescence, basal, 24 h, PK04 Diversity Set, profiling panel (AID 1180).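 Note: RPMI8826 multiple myeloma cell line at 5000 cells per well; test concentration not given here.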 The note with it: higher = more signal.
In assay [10] the target is E3 ubiquitin-protein ligase XIAP (Homo sapiens) (UniProt P98170). The experiment in a line: small molecules binding XIAP protein – biophysical, small-molecule microarray, fluorescence 635 nm, primary screen (AID 1181).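 Note: score merges 667 nm emission and signal to noise over triplicate slides.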 The note with it: higher = more signal.
Sequence of E3 ubiquitin-protein ligase XIAP (Homo sapiens) (P98170 whole entry, looked up): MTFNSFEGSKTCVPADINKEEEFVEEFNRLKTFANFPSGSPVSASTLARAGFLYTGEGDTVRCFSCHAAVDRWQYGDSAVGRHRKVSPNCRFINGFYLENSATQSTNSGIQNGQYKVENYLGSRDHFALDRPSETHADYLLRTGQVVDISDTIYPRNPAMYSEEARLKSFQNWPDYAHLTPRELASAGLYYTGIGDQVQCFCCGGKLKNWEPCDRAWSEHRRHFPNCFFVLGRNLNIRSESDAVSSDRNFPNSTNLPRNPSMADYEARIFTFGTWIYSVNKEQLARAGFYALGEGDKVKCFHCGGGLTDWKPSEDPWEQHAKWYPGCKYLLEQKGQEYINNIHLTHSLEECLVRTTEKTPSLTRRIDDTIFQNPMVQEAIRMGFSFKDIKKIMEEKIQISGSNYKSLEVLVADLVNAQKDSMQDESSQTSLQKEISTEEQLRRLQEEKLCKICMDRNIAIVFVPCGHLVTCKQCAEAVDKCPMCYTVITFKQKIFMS

Active and inactive are the calls of the source. Unless noted, the rule behind the calls is not given here.

Sequence of Dihydroorotate dehydrogenase (quinone), mitochondrial (Plasmodium falciparum (isolate 3D7)) (Q08210 whole entry, looked up): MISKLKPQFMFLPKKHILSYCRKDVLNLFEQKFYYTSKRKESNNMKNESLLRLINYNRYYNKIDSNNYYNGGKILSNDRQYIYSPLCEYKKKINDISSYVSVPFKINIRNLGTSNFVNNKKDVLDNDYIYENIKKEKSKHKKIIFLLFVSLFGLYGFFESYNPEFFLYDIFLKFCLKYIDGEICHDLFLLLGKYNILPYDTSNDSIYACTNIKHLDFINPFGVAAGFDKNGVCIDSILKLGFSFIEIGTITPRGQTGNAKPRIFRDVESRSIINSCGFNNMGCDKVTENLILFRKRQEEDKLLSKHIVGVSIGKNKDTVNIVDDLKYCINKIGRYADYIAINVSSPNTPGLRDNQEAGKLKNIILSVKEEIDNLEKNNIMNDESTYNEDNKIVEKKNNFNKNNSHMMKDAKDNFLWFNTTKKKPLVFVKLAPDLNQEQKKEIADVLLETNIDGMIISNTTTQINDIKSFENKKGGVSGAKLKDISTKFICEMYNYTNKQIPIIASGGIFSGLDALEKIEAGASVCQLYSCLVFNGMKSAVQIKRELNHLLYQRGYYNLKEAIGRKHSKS

Consider `C[N+](C)(C)CCCC[C@@H]1NC(=O)[C@H]2C[C@@H](C(=O)NCCCCCCNC(=O)CS)[C@@H](c3cccc(OCCO)c3)N2C1=O`, for which the z-score was -0.191 in [1]; 0.578 (inactive) in [2]; -0.0499 (inactive) in assay [3]; -0.0896 (inactive) in [5]; 0.293 (inactive) in assay [6]; 0.474 (inactive) in [7]. Besides, the z-score in assay [8] was 0.645 (inactive); in assay [9], -0.442. In addition, the composite z-score in [4] was 0.459 (inactive); in [10], -0.227.

As for `C=C(/C(=C/C[C@H](OC(C)=O)c1ccccc1OCCO)c1cnc2ccccc2c1)C(C)C`, the z-score in assay [1] is -0.558; in [2] it was 0.323 (inactive); in assay [3], -1.09 (inactive); in [5] it was 2.19 (inactive); in [6], 1 (inactive); in assay [7], -0.672 (inactive). The z-score in assay [8] was -0.622 (inactive); in assay [9], -0.817. Also, the composite z-score in assay [4] was -5.2 (inactive); in assay [10], -0.238.

In the case of `COC(=O)[C@@]1(Cc2ccccc2)[C@H]2c3cc(C(=O)N(C)C)n(Cc4ccsc4Br)c3C[C@H]2CN1C(=O)c1ccccc1`, the z-score in [1] is -1.77; in [2], 1.92 (inactive); in [3], -1.74 (inactive); in assay [5], 0.467 (inactive); in assay [6] it was 1.24 (inactive); in [7], 0.156 (inactive). The z-score in assay [8] is 0.0523 (inactive); in assay [9], -3.12. Besides, the composite z-score in [4] was 0.486 (inactive); in [10] it was 0.0496.

Consider `O=C(c1ccccc1)N1C(=O)[C@]2(COC(c3ccc(OCCCO)cc3)=N2)Cc2ccccc21`, for which the z-score in [1] was 0.0993; in [2], -1.67 (inactive); in assay [3], -1.96 (inactive); in assay [5], 0.95 (inactive); in [6], 0.349 (inactive); in assay [7], 0.107 (inactive). For the same compound, the z-score in assay [8] is -0.26 (inactive); in assay [9] it was -1.24. In addition, the figures for the composite z-score in assay [4] and in assay [10] were 0.201 (inactive) and 0.0479, respectively.

Take `COCCCNC(=O)[C@]1(CCC(=O)OC(C)(C)C)N=C(c2ccc(OCCCO)cc2)O[C@@H]1c1ccccc1CN=[N+]=[N-]`: the z-score in [1] is 0.49; in assay [2], -0.199 (inactive); in assay [3] it was -0.123 (inactive); in assay [5], 1.56 (inactive); in assay [6], -0.123 (inactive); in assay [7] it was 0.323 (inactive). For the same compound, the z-score was -0.187 (inactive) in [8] and -0.0741 in assay [9]. Besides, the values for the composite z-score in assay [4] and in assay [10] were 0.249 (inactive) and 0.23, respectively.

Consider `CC(C)N1C(=O)[C@@]2(Cc3ccccc31)c1ccccc1C(=O)N(Cc1ccccc1Cl)[C@H]2c1ccc(CO)cc1`, for which the z-score was 1.07 in assay [1]; -1.87 (inactive) in [2]; 0.845 (inactive) in [3]; 0.31 (inactive) in [5]; -1.6 (inactive) in [6]; 0.344 (inactive) in assay [7]. Moreover, the z-score in [8] was 0.659 (inactive); in [9] it was 1.32. Further, the composite z-score in assay [4] is -4.26 (inactive); in [10] it was 0.257.

As for `C=CC(=C)[C@H]1Oc2ccccc2S(=O)(=O)N2CCC[C@@H]12`, the z-score in assay [1] is -0.702; in assay [2] it was -3 (inactive); in assay [3] it was -0.205 (inactive); in assay [5] it was -0.389 (inactive); in [6], -0.377 (inactive); in assay [7], -0.553 (inactive). Further, the z-score in [8] was -0.84 (inactive); in [9], -0.973. For the same compound, the composite z-score in assay [4] is 0.742 (inactive); in assay [10] it was -0.02.

As to `NCCCCCCNC(=O)[C@@H]1C[C@@H]2C(=O)NCC(=O)N2[C@@H]1c1ccc(O)cc1`, the z-score in [1] is -0.45; in assay [2], 0.333 (inactive); in assay [3] it was 1.02 (inactive); in assay [5], 0.696 (inactive); in [6], 0.681 (inactive); in assay [7] it was -0.0366 (inactive). The results for the z-score in assay [8] and in assay [9] were -0.697 (inactive) and 0.08, respectively. For the same compound, the results for the composite z-score in assay [4] and in assay [10] were 0.99 (inactive) and 0.0761, respectively.

On to `COC(=O)[C@@]1(Cc2ccc(OC)cc2)[C@H]2c3cc(C(=O)N(C)C)n(C)c3C[C@H]2CN1C(=O)c1ccccc1`, for which the z-score was -0.105 in [1]; 1.3 (inactive) in assay [2]; -2.26 (inactive) in assay [3]; 0.976 (inactive) in [5]; 0.241 (inactive) in assay [6]; -0.372 (inactive) in assay [7]. The z-score is -1.28 (inactive) in assay [8] and -2.45 in assay [9]. Further, the composite z-score in [4] was -0.342 (inactive); in [10], 0.0279.

As for `O=C1C[C@@](C(=O)NCCN2CCOCC2)(c2ccc([N+](=O)[O-])cc2)[C@@H](c2ccc(CO)cc2I)N1CC12CC3CC(CC(C3)C1)C2`, the z-score was -5.11 in assay [1]; -12.9 (active) in [2]; -6.88 (inactive) in assay [3]; 0.941 (inactive) in assay [5]; -21.4 (active) in assay [6]; -0.272 (inactive) in assay [7]. In addition, the values for the z-score in assay [8] and in [9] were -0.305 (inactive) and -5.62, respectively. Moreover, the composite z-score in [4] was -0.227 (inactive); in assay [10] it was -0.0095.

Take `CN1C(=O)C2C=CC(C(O)C#Cc3ccccc3)N(N3CCCCC3)C2C1=O` (stereo not given): the z-score was -0.279 in assay [1]; -0.375 (inactive) in assay [2]; -0.347 (inactive) in assay [3]; 0.614 (inactive) in [5]; -0.0362 (inactive) in assay [6]; -0.276 (inactive) in assay [7]. For the same compound, the z-score in [8] was -0.884 (inactive); in assay [9], -0.0142. The composite z-score in assay [4] was -1.07 (inactive); in assay [10] it was -0.0474.

As to `C=C(C(=O)CC[C@@H](OC(=O)c1cccnc1)c1ccccc1OCCO)C(C)C`, the z-score is -0.0206 in [1]; -1.51 (inactive) in [2]; -0.444 (inactive) in assay [3]; 0.613 (inactive) in assay [5]; -0.337 (inactive) in assay [6]; 0.335 (inactive) in assay [7]. Further, the figures for the z-score in assay [8] and in [9] were 0.195 (inactive) and -0.632, respectively. In addition, the composite z-score was -0.0125 (inactive) in [4] and -0.0872 in assay [10].

The record behind these values is PubChem BioAssay.
